# Test system: P. falciparum NF54-pfs16-GFP late (IV-V) stage gametocytes
# Experiment: relative % inhibition of viable gametocyte number; higher = more gametocytocidal
# Conditions: 0.5 µM; stage: late (IV-V) gametocyte; incubation 72 h
# Outline: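 Relative inhibition was normalised to in-plate vehicle and positive-control wells, with viable gametocytes defined on confocal images as elongated GFP objects whose MitoTracker Red signal exceeded a cut-off. NF54 pfs16-GFP gametocytes, magnet-isolated at early (I/IIa, day 2) or late (day 8) stage, were plated at 10% parasitaemia, 0.1% haematocrit with compound at 5 or 0.5 µM. Plates were incubated 72 h at 37°C, 5% CO2, 5% O2, then stained overnight.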
row,Compound,relative % inhibition [%]
1,COc1ccc(CNC(=O)c2cc3c(=O)n4ccccc4nc3n(CCc3ccccc3)c2=N)cc1,-16.6
2,COc1ccc(C=C2SC(Nc3ccccc3)=NC2=O)cc1,47.2
3,COc1ccc2nc(C)cc(Nc3cccc(O)c3)c2c1,-18.7
4,CCOc1cccc(C(=O)Nc2ccc(-c3nc4ccccc4[nH]3)cc2)c1,4.79
5,CCOC(=O)c1cnc2c(CC)cccc2c1O,21.6
6,COc1ccccc1N1CCN(C(CNS(=O)(=O)c2ccc(Cl)cc2)c2cccnc2)CC1 (centres undefined),-0.978
7,CN1CCN(c2ncnc3c2[nH]c2ccc(Cl)cc23)CC1,2.38
8,CC(Oc1ccc(NC(=O)c2cccs2)cc1)C(=O)c1ccc(Cl)cc1 (centres undefined),16.4
9,CCOC(=O)c1cnc2ccc(OC)cc2c1Nc1ccc(N2CCN(C)CC2)cc1,11.9
10,Cc1ccc(C(=O)c2oc3ccc4c(C)cc(=O)oc4c3c2C)cc1,0.817
11,COc1ccc(CCn2c(=N)c(C(=O)NCc3cccnc3)cc3c(=O)n4cccc(C)c4nc32)cc1,-7.36
12,CN(C)CCCNCc1ccc(-c2ccc(F)c(Cl)c2)o1,7.27
13,O=C(NNc1cc(N2CCCC2)nc(N2CCCC2)n1)c1ccccc1,10.9
14,COc1ccc(C(=O)Nc2nonc2-c2ccc(OC)c(OC)c2)cc1Cl,13.1
15,CCn1nc(-c2ccc(C(=O)OC)cc2)nc2c(=O)n(C)c(=O)nc1-2,68
16,O=C(NC1CCN(Cc2ccccc2)CC1)c1cc(-c2ccncc2)nc2ccc(Cl)cc12,-28.1
17,CCOc1c(Cl)cc(CNCC(O)c2ccccc2)cc1OC (centres undefined),36.5
18,CN1CCN(c2nc(Nc3ccc(O)cc3)nc3ccccc23)CC1,-10.7
19,CCN(CC)CCCNc1ccnc2cc3ccccc3cc12,-7.72
20,Cc1cc(C)c2nc(N3CCC(C(=O)NCCCN4CCC(N5CCCCC5)CC4)CC3)sc2c1,-24.9

row,Compound,relative % inhibition [%]
1,CNCCCNc1ccnc2cc(Cl)ccc12,26.6
2,CCOc1cc2c(cc1OCC)C(c1cc(OC)c(O)cc1Cl)NCC2 (centres undefined),25.6
3,CN(C)c1ccc(N=Cc2ccc(N3CCOCC3)cc2)cc1,22.1
4,Cc1cccc(Nc2nc(N)c3ccccc3n2)c1,-5.43
5,CCOC(=O)C1=C(c2ccccc2)N=c2sc(=Cc3cc(C)n(-c4ccc(F)cc4)c3C)c(=O)n2C1c1cccc(OC)c1OC (centres undefined),50.5
6,Oc1ccc2ccccc2c1CNc1nc2ccccc2[nH]1,6.29
7,O=C(Nc1ccc(N2CCN(Cc3ccccc3)CC2)cc1)c1cccs1,6.6
8,CN(C)CCNc1cc(-c2ccccc2)nc2ccccc12,-18.3
9,Cc1ccc(C)c(Cn2c(N3CCC(C(=O)NCc4cccs4)CC3)nc3ccccc32)c1,6.18
10,CCOc1cc(Cl)c(C(C)NC(=O)c2ccccc2)cc1OCC (centres undefined),8.2
11,O=C(Nc1cccc(-c2nc3ccccc3[nH]2)c1)c1cccc(NC(=O)c2ccco2)c1,-1.52
12,Oc1c2c(nc3ccccc13)CCCC2,26.9
13,COc1ccc(CNC2CCN(c3ccc(NC(=O)c4cccc(Cl)c4)cc3)CC2)cc1OC,-4.13
14,Cc1ccc(CN2CCC(C(=O)Nc3ccc(-c4cc5ccccc5[nH]4)cc3)CC2)o1,3.47
15,FC(F)(F)c1cccc(Nc2nc(-c3ccccc3)nc3ncccc23)c1,2.84
16,COc1ccc(-c2nc(NC(=O)CS(=O)(=O)c3ccc(F)cc3)sc2C)cc1,73
17,OC1=C2C(=Nc3ccccc3SC2c2ccc(Br)cc2)c2ccccc21 (centres undefined),71.4
18,CCc1ccc(Nc2cc(C)nc3nc(C)nn23)cc1,4.51
19,Cc1ccc(-c2cc3c(SCC(=O)Nc4cc(C(F)(F)F)ccc4Cl)nccn3n2)cc1,14.7

# From the supplement of paper PMC3842684
